Hits are enriched below; roughly 10% of the tested compounds scored in any of these assays.
G9a block: blocks human histone lysine methyltransferase G9a. G9a H3K9 monomethylation, AlphaScreen, 2 h. Potency, µM (doses to about 102 µM), most hits filed as inhibitors. actives 8.8% (n = 350,000). AID 504332; note: nearly all actives have a fitted effect of over 75% in size
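Methyltransferase reactions run at room temperature for 2 h (20 nM enzyme, 500 nM biotin-H3K9 peptide, 20 uM SAM) after a 15 min compound preincubation; product detected by AlphaScreen beads and anti-H3K9me1 antibody.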
HP1b binding inh: inhibitors of HP1-beta chromodomain binding to methylated histone tails. Potency, µM (titrated, usually from 114 µM), hits mostly inhibitors. P83916. actives 0.56% (n = 390,000). AlphaScreen HP1-beta / biotin-H3K9me3 peptide binding; note: nearly all actives have a fitted effect of over 70% in size
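HP1-beta protein (50 nM final) preincubated 30 min at room temperature with biotinylated H3(1-18)K9me3 peptide (50 nM) in PBS pH 7.4, 0.01% Tween-20, then compound added for 30 min. AlphaScreen streptavidin donor/nickel chelate acceptor beads (10 ug/mL final), 30 min dark, luminescence read.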
Six1-Eya2 inh: inhibitors of human Six1/Eya2 interaction. Q15475+O00167. AlphaScreen GST-Six1/His-Eya2 binding, biochemical; hits give low values. activity change, % (test concentration not listed). actives 0.56% (n = 360,000). AID 651725; in the data active = activity change below about -65%; inconclusive = mostly about -30% to -63%
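GST-Six1 + His-Eya2 (5X stock: 250/500 nM); Tris pH 8.0, 300 mM NaCl, 0.05% BSA, 0.02% Tween 20; GSH donor/Ni acceptor beads; 1 h 37 °C dark; AlphaScreen readout.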
CtBP-E1A blk: inhibitors of CtBP/E1A interaction; AlphaScreen GST-E1A/His-CtBP binding, 1536-well; hits give low values; activity change, % (test concentration not listed); actives 0.49% (n = 340,000); in the data active = activity change below about -65%; inconclusive = mostly about -30% to -63%
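AlphaScreen with 125 nM GST-E1A and 125 nM His-CtBP (5X stocks) in Tris pH 8.0, 300 mM NaCl, BSA, Tween 20, TCEP. Compounds preincubated 2 h at 37 deg C, then glutathione donor/nickel acceptor beads added for 1 h at 37 deg C in dark.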
BAZ2B inh: BAZ2B (human) inhibition; AlphaScreen BAZ2B-H3K14Ac peptide displacement; Potency, µM (doses to about 114 µM), usual class: inhibitors; actives 4.4% (n = 360,000); note: nearly all actives have a fitted effect of over 60% in size
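AlphaScreen displacement of biotin-H3(5-23)K14Ac peptide (50 nM final) from BAZ2B (50 nM final) in PBS pH 7.4, 0.01% Tween-20; complex preformed 30 min RT, then compounds (top 110 uM) 30 min RT, beads 20 min dark.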
JMJD2A Tudor inh: blocks the human JMJD2A Tudor domain | Potency, µM (top dose mostly 114 µM), most hits filed as inhibitors | AlphaScreen JMJD2A-Tudor / H3K4me3 peptide binding | AID 504339 | O75164 | actives 4.4% (n = 390,000); note: nearly all actives have a fitted effect of over 50% in size
Target sequence (O75164 whole entry, looked up, the tested form may be a part): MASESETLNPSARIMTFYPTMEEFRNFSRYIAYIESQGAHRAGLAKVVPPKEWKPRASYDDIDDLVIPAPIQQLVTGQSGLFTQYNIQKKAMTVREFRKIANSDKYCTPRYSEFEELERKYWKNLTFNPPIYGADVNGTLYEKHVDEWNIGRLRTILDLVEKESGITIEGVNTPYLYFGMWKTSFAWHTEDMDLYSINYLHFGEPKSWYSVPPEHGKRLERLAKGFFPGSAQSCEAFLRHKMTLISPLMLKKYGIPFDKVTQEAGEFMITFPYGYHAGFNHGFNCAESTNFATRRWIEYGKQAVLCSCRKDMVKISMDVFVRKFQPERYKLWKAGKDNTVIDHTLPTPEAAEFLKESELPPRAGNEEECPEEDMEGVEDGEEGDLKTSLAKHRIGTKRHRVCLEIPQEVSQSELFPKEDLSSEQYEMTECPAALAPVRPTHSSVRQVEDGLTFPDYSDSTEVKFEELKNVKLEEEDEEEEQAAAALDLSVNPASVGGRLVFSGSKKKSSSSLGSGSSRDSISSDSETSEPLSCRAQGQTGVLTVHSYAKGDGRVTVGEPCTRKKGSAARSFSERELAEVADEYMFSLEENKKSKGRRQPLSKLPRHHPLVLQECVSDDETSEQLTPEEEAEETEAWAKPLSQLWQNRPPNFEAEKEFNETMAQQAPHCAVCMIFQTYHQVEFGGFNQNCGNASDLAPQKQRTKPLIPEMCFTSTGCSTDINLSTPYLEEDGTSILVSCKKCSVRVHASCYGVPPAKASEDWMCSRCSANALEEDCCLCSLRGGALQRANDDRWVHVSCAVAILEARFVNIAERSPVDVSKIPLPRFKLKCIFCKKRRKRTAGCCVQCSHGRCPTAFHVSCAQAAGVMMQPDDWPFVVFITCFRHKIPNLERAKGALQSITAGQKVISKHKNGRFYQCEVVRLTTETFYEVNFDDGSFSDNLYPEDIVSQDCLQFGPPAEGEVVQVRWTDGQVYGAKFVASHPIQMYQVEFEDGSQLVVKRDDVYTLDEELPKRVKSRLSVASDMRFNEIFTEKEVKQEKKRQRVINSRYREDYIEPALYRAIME
Of the large screens only hits and unclear results are named; the others gave an inactive call. Unless noted, calls come from the whole dose curve; as a rule, active = well fitted inhibition curve with a large enough effect; inconclusive = small, poorly fitted or top-dose-only effect; inactive = no such curve, though single readings can be large or run the other way.

COc1ccc(CC2C(=O)N(C)C(=O)N(C)C2=O)c(OC)c1	G9a block inconclusive
O=C1[C@H]2[C@@H](C3CC3)N3C(=O)CN(CC4CC4)C(=O)[C@@]3(Cc3ccccc3)[C@H]2C(=O)N1c1ccccc1	none (no result: G9a block, BAZ2B inh)
Nc1nonc1C(=O)N/N=C/c1ccc([N+](=O)[O-])o1	G9a block 50.1µM, HP1b binding inh inconclusive, Six1-Eya2 inh inconclusive, BAZ2B inh 56.2µM, JMJD2A Tudor inh inconclusive
COc1ccc2c3c([nH]c2c1)C(C)=NCC3	G9a block inconclusive, Six1-Eya2 inh inconclusive
CSC(=Nc1ccccc1)c1c(O)n(C)c(=O)n(C)c1=O	G9a block inconclusive
Cc1cccc(N2C(=O)/C(=C/N3CCN(C(=O)c4ccco4)CC3)C(=O)NC2=S)c1	G9a block inconclusive
CC(=NNC(=S)N1CC2CCC(CC2)C1)c1nccs1	HP1b binding inh inconclusive, Six1-Eya2 inh -89.3, CtBP-E1A blk -96.5, JMJD2A Tudor inh 20µM (no result: G9a block, BAZ2B inh)
Cc1[nH]n(-c2ccccc2)c(=O)c1C(c1cccc([N+](=O)[O-])c1O)c1c(C)[nH]n(-c2ccccc2)c1=O	G9a block 44.7µM, HP1b binding inh inconclusive, BAZ2B inh 31.6µM, JMJD2A Tudor inh 50.1µM
COc1cc(C(c2c(C)[nH]n(-c3ccccc3)c2=O)c2c(C)[nH]n(-c3ccccc3)c2=O)cc(OC)c1OC	BAZ2B inh 44.7µM, JMJD2A Tudor inh inconclusive
CCOC(=O)N1CCC(NC(=O)c2ccc3c(c2)N(Cc2cccc(C)c2)C(=O)c2ccccc2S3(=O)=O)CC1	none (no result: Six1-Eya2 inh, CtBP-E1A blk)
CC1C(=O)OC2C(O)C34C5OC(=O)[C@@]3(OC3OC(=O)[C@H](O)[C@]34C(C(C)(C)C)C5O)[C@]12O (stereo partly drawn)	none (no result: HP1b binding inh, Six1-Eya2 inh, CtBP-E1A blk, BAZ2B inh, JMJD2A Tudor inh)
Nc1ccc(N=Nc2ccccc2)cc1	G9a block 45µM, HP1b binding inh inconclusive, Six1-Eya2 inh inconclusive, BAZ2B inh 22µM, JMJD2A Tudor inh 45µM
CC(=O)Nc1c2sscc-2n(C)c1=O	none (no result: HP1b binding inh, Six1-Eya2 inh, CtBP-E1A blk, BAZ2B inh, JMJD2A Tudor inh)
O=C(c1ccc(CNS(=O)(=O)c2ccc(Br)cc2)cc1)N1CCC2(CC1)OCCO2	none
C[C@]12CCC3C(CCC4=C(Cl)C(=O)CC[C@@]43C)C1CCC2O (stereo partly drawn)	none (no result: HP1b binding inh, Six1-Eya2 inh, CtBP-E1A blk, BAZ2B inh, JMJD2A Tudor inh)
CC[C@H]1CN2CCc3cc(OC)c(OC)cc3C2C[C@@H]1C[C@H]1NCCc2cc(OC)c(OC)cc21 (stereo partly drawn)	none
Cc1ccc(N2C(=O)/C(=C/c3ccc(CN(CCC#N)S(C)(=O)=O)o3)C(=O)NC2=S)cc1	G9a block 7.9µM, HP1b binding inh 50µM, Six1-Eya2 inh inconclusive, BAZ2B inh 50µM, JMJD2A Tudor inh 18µM
CCCCn1c(O)c(/C=C2\C=Nc3ccccc32)c(=O)[nH]c1=O	G9a block 71µM
Cc1nn(Cc2ccccc2)c(C)c1C(=O)OCC(=O)Nc1cccc(S(N)(=O)=O)c1	none
C[C@H](NC(=O)[C@@H](N)Cc1ccc(O)cc1)C(=O)N[C@@H](Cc1ccccc1)C(=O)NCC(=O)N[C@@H](Cc1ccc(O)cc1)C(=O)N1CCC[C@H]1C(=O)N[C@@H](CO)C(N)=O	none (no result: HP1b binding inh, Six1-Eya2 inh, CtBP-E1A blk, BAZ2B inh, JMJD2A Tudor inh)
Brc1ccc2c(c1)C(OC1CN3CCC1CC3)c1ccccc1CS2 (stereo not drawn)	G9a block 16µM
NC1C=CC=C(C(=O)O)C1 (stereo not drawn)	G9a block 3.2µM (no result: BAZ2B inh)
CN1CCN(S(=O)(=O)c2ccc(C3CCCCC3)cc2)CC1	G9a block 8.91µM, JMJD2A Tudor inh 89.1µM
C[C@]12CC[C@@H](O)CC1CCC1C2CC[C@]2(C)C(=O)CC[C@@H]12 (stereo partly drawn)	none (no result: HP1b binding inh, Six1-Eya2 inh, CtBP-E1A blk, BAZ2B inh, JMJD2A Tudor inh)
Cc1ccc2c(c1)CC1(CN2C)C(=O)NC(=O)N(c2cc(C)ccc2C)C1=O (stereo not drawn)	G9a block 5.62µM
CCN(CC)c1ccc(/C=C2\C(=O)NC(=S)N(c3ccc(OC)cc3OC)C2=O)o1	none (no result: G9a block, BAZ2B inh)
O=c1[nH]c(=O)n(Cl)c(=O)n1Cl	none (no result: HP1b binding inh, Six1-Eya2 inh, CtBP-E1A blk, BAZ2B inh, JMJD2A Tudor inh)
O=C1CC(=O)N(c2ccc(Cl)cc2Cl)C(=O)N1	G9a block 44.7µM
O=C(O)c1ccc(-n2c(O)c(/C=C3\C=Nc4ccccc43)c(=O)[nH]c2=O)cc1	G9a block 45µM
COc1ccc(C=C2C(=O)NC(=S)NC2=O)cc1OC	HP1b binding inh inconclusive, JMJD2A Tudor inh 22µM (no result: G9a block, BAZ2B inh)
COc1ccc(N2C(=O)/C(=C/c3cccs3)C(=O)NC2=S)cc1	G9a block 7.1µM, JMJD2A Tudor inh 35µM

Screens: PubChem, National Center for Advancing Translational Sciences (NCATS)
